The source of these data is paper PMC5540273 (PLoS ONE, 2017).

Several values for one entry are separate records, joined by “and”; a condition that tells them apart may be missing. Equal entries are not always repeated. Where two headings read alike, the source gives them in different places.

Experiment [1] concerns MAP4K3. Particulars: concentration: 1 μM, replicates: in singlicate; n = 1.
Experiment [2] has as its system MAP4K4. The following applies: concentration: 1 μM, replicates: in singlicate, n = 1.
Experiment [3] has as its system MAP4K5. The following applies: concentration: 1 μM, replicates: in singlicate, n = 1.
The subject of experiment [4] is MAPKAPK2. Particulars: concentration: 1 μM, replicates: in singlicate, n = 1.
Experiment [5] relates to MAPKAPK5. Particulars: concentration: 1 μM, replicates: in singlicate; n = 1.
Experiment [6] deals with MARK1. The following applies: concentration: 1 μM, replicates: in singlicate, n = 1.
In experiment [7] the test system is MARK2. The following applies: concentration: 1 μM, replicates: in singlicate, n = 1.
Experiment [8] has as its system MARK3. Particulars: concentration: 1 μM, replicates: in singlicate, n = 1.
Experiment [9] concerns MARK4. The following applies: concentration: 1 μM, replicates: in singlicate, n = 1.
Experiment [10] deals with MAST1. Particulars: concentration: 1 μM, replicates: in singlicate, n = 1.
The subject of experiment [11] is T1, MEK1.
T1 construct: gene MAP2K1
The following applies: concentration: 1 μM, replicates: in singlicate, n = 1.

In experiment [12] the test system is T2, MEK2.
T2 construct: gene MAP2K2
Particulars: concentration: 1 μM, replicates: in singlicate; n = 1.

Experiment [13] concerns T3, MEK3.
T3 construct: gene MAP2K3
The following applies: concentration: 1 μM, replicates: in singlicate; n = 1.

For experiment [14], the system named is T4, MEK4.
T4 construct: gene MAP2K4
The following applies: concentration: 1 μM, replicates: in singlicate, n = 1.

Experiment [15] relates to T5, MEK5.
T5 construct: gene MAP2K5
The following applies: concentration: 1 μM, replicates: in singlicate; n = 1.

Experiment [16] has as its system T6, MEK6.
T6 construct: gene MAP2K6
Particulars: concentration: 1 μM, replicates: in singlicate, n = 1.

In experiment [17] the test system is MELK. Particulars: concentration: 1 μM, replicates: in singlicate, n = 1.
The test system of experiment [18] is MERTK. Particulars: concentration: 1 μM, replicates: in singlicate, n = 1.
Experiment [19] concerns MET. The following applies: concentration: 1 μM, replicates: in singlicate, n = 1.
For experiment [20], the system named is T7, MINK.
T7 construct: gene MINK1
Particulars: concentration: 1 μM, replicates: in singlicate, n = 1.
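Also: KINOMEscan kinase panel screen.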

For `Cl.Oc1cccc(Nc2ccnc3cc(-c4ccncc4)ccc23)c1` [GW494601], the “%Inh” value is 0% in experiment [1]; 47% in experiment [2]; 20% in [3]; 0% in [4]; 0% in experiment [5]; 6% in experiment [6]. Besides, the “%Inh” value in experiment [7] came out at 0%; in experiment [8] it was 0%; in [9] it was 10%; in experiment [10] it was 51%; in [11], 33%; in [12], 100%. Besides, the “%Inh” value worked out at 0% in experiment [13]; 18% in experiment [14]; 99.8% in experiment [15]; 0% in experiment [16]; 0% in experiment [17]; 46% in experiment [18]. Besides, the figures for the “%Inh” value in [19] and in experiment [20] were 0% and 79%, respectively.

As to `c1ccc(-c2n[nH]cc2-c2ccnc3ccccc23)nc1` [GW271431], the “%Inh” value stood at 16% in experiment [1]; 23% in [2]; 3% in experiment [3]; 9% in experiment [4]; 0% in experiment [5]; 0% in [6]. Moreover, the “%Inh” value in experiment [7] is reported as 0%; in experiment [8], 0%; in experiment [9], 6%; in experiment [10] it was 0%; in experiment [11], 0%; in [12], 0%. Further, the “%Inh” value in [13] stood at 0%; in experiment [14], 32%; in experiment [15], 30%; in [16], 0%; in experiment [17], 10%; in experiment [18] it was 34%. Besides, the figures for the “%Inh” value in experiment [19] and in experiment [20] were 0% and 54%, respectively.

As for `O=C(NOCC1CC1)c1ccc(F)c(F)c1Nc1ccc(I)cc1Cl`, the “%Inh” value in experiment [1], in [2], in [3], in experiment [4], in experiment [5] and in [6] was 0% throughout. Moreover, the “%Inh” value in experiment [7] worked out at 6%; in experiment [8], 0%; in [9] it was 0%; in experiment [10], 0%; in experiment [11], 64%; in experiment [12] it was 47%. Moreover, the “%Inh” value in experiment [13], in experiment [14], in experiment [15], in experiment [16], in [17] and in experiment [18] was 0% in each case. The “%Inh” value in experiment [19] and in [20] was 0% each time.

As to `O=c1cc(N2CCOCC2)nc2n(Cc3cccc4ccccc34)ccn12` [GSK2333389], the “%Inh” value in experiment [1] was 6%; in experiment [2] it was 15%; in [3], 10%; in experiment [4], 3%; in experiment [5], 0%; in experiment [6] it was 0%. For the same molecule, the “%Inh” value is 0% in experiment [7]; 22% in experiment [8]; 1% in [9]; 0% in experiment [10]; 0% in [11]; 0% in experiment [12]. In addition, the “%Inh” value was 0% in experiment [13]; 3% in [14]; 18% in experiment [15]; 0% in experiment [16]; 0% in experiment [17]; 23% in experiment [18]. Besides, the “%Inh” value in [19] and in experiment [20] was 0% throughout.

Regarding `COc1ccc(Nc2ncc(C#N)c(Nc3ccccc3C(N)=O)n2)cc1N1CCN(C)CC1.Cl` [GSK1558669], the “%Inh” value in experiment [1] is given as 99.8%; in [2], 96.8%; in experiment [3], 99.3%; in [4] it was 0%; in [5] it was 0%; in [6] it was 99.3%. Further, the “%Inh” value in experiment [7] is 99.9%; in experiment [8], 89%; in experiment [9] it was 98.7%; in [10], 91.8%; in [11], 85%; in experiment [12] it was 92.6%. Further, the “%Inh” value in [13] stood at 89%; in experiment [14] it was 92.5%; in experiment [15], 100%; in [16], 79%; in [17], 100%; in experiment [18], 100%. In addition, the “%Inh” value in experiment [19] is 92%; in experiment [20], 98.7%.

Take `CC(C)(CN)c1nc(-c2ccc(Cl)c(O)c2)c(-c2ccncc2)[nH]1.O=C(O)C(F)(F)F` [SB-477794]: the “%Inh” value was 0% in experiment [1]; 81% and 83% in [2] (1 µM); 17% and 26% in [3] (1 µM); 13% and 0% in experiment [4] (1 µM); 0% in [5]; 0% and 4% in experiment [6] (1 µM). Further, the “%Inh” value in experiment [7] (1 µM) was 0% and 22%; in experiment [8] (1 µM) it was 0% and 6%; in experiment [9] (1 µM), 0% and 13%; in experiment [10] (1 µM), 0% and 45%; in experiment [11] (1 µM) it was 14% and 2%; in experiment [12], 20%. Besides, the “%Inh” value in experiment [13] is 0%; in experiment [14] (1 µM), 0% and 8%; in experiment [15], 99.5%; in experiment [16] (1 µM) it was 0% and 100%; in experiment [17] (1 µM), 25% and 51%; in experiment [18] (1 µM), 32% and 45%. The “%Inh” value was 0% and 12% in experiment [19] (1 µM); 91.7% and 93.9% in experiment [20] (1 µM).

In the case of `C[C@@H](Oc1cc(-n2cnc3ccc(NC(=O)NC(C)(C)C)cc32)sc1C(N)=O)c1ccccc1Cl` [GSK346294], the “%Inh” value in experiment [1] was 0%; in experiment [2] it was 2%; in [3] it was 0%; in experiment [4], 12%; in experiment [5], 0%; in experiment [6], 1%. For the same molecule, the “%Inh” value in experiment [7] was found to be 0%; in experiment [8], 0%; in [9] it was 9%; in experiment [10] it was 0%; in experiment [11], 0%; in [12], 0%. Moreover, the “%Inh” value in experiment [13] is 0%; in experiment [14], 14%; in [15], 18%; in experiment [16] it was 0%; in experiment [17], 21%; in [18], 8%. Also, the entries for the “%Inh” value in experiment [19] and in [20] were 0% and 4%, respectively.

In the case of `N#Cc1ccc(-c2cc(-c3c[nH]nc3-c3ccccn3)ccn2)cc1` [GW693028], the “%Inh” value in experiment [1] is 0%; in experiment [2], 46%; in [3], 0%; in experiment [4], 4%; in experiment [5] it was 0%; in experiment [6] it was 0%. Besides, the “%Inh” value turned out to be 0% in experiment [7]; 0% in experiment [8]; 0% in experiment [9]; 26% in experiment [10]; 0% in experiment [11]; 0% in [12]. The “%Inh” value in experiment [13] amounted to 0%; in experiment [14], 1%; in [15] it was 13%; in [16], 0%; in experiment [17], 0%; in experiment [18] it was 15%. The “%Inh” value in experiment [19] worked out at 0%; in experiment [20], 76%.

Consider `Cc1ccc(NC(=O)c2ccnc(N3CCN(C)CC3)c2)cc1-c1ccc(C(=O)NCC2CC2)cc1` [GW775604], for which the “%Inh” value in [1] stood at 9%; in experiment [2] it was 0%; in experiment [3], 0%; in [4], 0%; in experiment [5] it was 0%; in experiment [6] it was 12%. Moreover, the “%Inh” value in [7] came out at 0%; in experiment [8], 10%; in experiment [9], 41%; in [10], 0%; in experiment [11], 3%; in experiment [12] it was 25%. The “%Inh” value in [13] is 1%; in [14] it was 0%; in experiment [15], 2%; in experiment [16], 11%; in experiment [17] it was 0%; in experiment [18], 0%. Moreover, the “%Inh” value in [19] and in experiment [20] was 0% each time.
